# Hits are enriched below; roughly 4% of the tested compounds scored in any of these assays.
# CF NFkB block – blocks PAF-induced NF-kB reporter in cystic fibrosis cells; AID 588850; 0.86% of 360,000 active; KKLEB NF-kB-GFP reporter, GFP fluorescence overnight; inhibition, % at 5 µM;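 active = at least 50% inhibition at 5 µM, scaled per plate between neutral and stimulator controls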;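 note: PAF is a Pseudomonas aeruginosa culture filtrate used as stimulus; plate controls were PAF-stimulated DMSO wells for no effect and unstimulated DMSO wells for full effect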
# TROY NFkB inh – blocks TROY-dependent signaling in reporter cells. inhibition, % at 10 µM. 0.98% of 360,000 active. Q293 LMP1-TROYcd NF-kB luciferase reporter, 4 h;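 active = compounds whose plate-normalised and pattern-corrected inhibition of the luciferase reporter signal at the single screening dose is 50% or more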
# Peg3 promoter – reduces Peg3 promoter-driven luciferase expression in HeLa; HeLa PEG-Prom luciferase reporter, luminescence, overnight; inhibition, % at 20 µM; 1.7% of 360,000 active;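 active = inhibition of at least 50% at 20 µM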
# KKLEB tox – CF airway cell cytotoxicity counter-screen | KKLEB CF airway cells viability, ATPlite luminescence, overnight; stronger effect = lower value; cells stimulated with P. aeruginosa culture filtrate | activity change (cytotoxicity), % at 5 µM | 0.36% of 360,000 active;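 active = corrected activity change at or below -50% at 5 µM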
# TWEAK Fn14 block – blocks TWEAK-Fn14 interaction in a reporter cell assay; inhibition, % at 10 µM; TWEAK-stimulated Fn14 reporter cells, luciferase luminescence, 8 h; 2% of 360,000 active; in the data active = inhibition above about 50%
# HIF-2a inh – inhibitors of HIF-2a; 0.72% of 360,000 active; 786-0 RCC cells HIF-2a reporter, luciferase luminescence, overnight; inhibition, % at 18.8 µM;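 active = inhibition of the luminescence signal of 40% or more relative to plate controls, in a single-dose primary screen at 18.75 µM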
# Mdm2 MdmX conf – confirmation of inhibitors of human Mdm2/MdmX interaction, set 2 | shares compounds with HIF-2a inh | SaOS-2 split-luciferase Mdm2/MdmX complementation, luminescence | inhibition, % at 8 µM | 99% of 740 active;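 active = mean inhibition of the luminescence signal across two replicates at or above 26 percent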
# Target sequence (O15151 whole entry, looked up): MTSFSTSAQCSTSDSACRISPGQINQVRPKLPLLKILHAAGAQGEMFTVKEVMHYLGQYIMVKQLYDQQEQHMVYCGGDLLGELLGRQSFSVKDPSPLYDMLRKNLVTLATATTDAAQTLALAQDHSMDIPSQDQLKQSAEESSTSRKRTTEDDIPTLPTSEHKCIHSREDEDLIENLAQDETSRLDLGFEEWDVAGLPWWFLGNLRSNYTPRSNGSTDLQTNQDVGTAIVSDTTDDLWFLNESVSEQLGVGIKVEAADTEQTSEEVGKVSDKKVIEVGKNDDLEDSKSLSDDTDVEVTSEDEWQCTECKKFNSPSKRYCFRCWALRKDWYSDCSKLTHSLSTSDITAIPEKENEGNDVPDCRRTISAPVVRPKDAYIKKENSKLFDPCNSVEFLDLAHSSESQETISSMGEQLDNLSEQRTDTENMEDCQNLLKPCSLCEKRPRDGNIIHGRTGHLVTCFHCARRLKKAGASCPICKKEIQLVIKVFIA
# Target sequence (Q00987 whole entry, looked up): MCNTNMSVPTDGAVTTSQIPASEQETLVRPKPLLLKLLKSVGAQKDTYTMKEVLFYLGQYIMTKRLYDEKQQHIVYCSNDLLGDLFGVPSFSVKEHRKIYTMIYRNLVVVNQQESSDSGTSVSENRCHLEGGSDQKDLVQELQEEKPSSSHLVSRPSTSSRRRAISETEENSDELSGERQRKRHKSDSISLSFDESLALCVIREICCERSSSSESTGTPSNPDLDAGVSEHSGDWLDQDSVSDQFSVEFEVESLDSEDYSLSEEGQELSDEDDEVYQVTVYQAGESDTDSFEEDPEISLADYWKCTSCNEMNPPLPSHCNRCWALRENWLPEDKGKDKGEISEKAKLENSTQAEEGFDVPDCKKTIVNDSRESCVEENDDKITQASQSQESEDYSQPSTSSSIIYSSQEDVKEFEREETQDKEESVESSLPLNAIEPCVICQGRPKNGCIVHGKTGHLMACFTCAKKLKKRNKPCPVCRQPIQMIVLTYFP
# HIF-2a conf – HIF-2a inhibition, single concentration confirmation | 56% of 1,800 active | shares compounds with HIF-2a inh | inhibition, % at 18.8 µM | 786-0 RCC cells, HIF-2a luciferase reporter luminescence, overnight | AID 651580;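 active = mean inhibition across four replicates of at least 40 percent at the single tested concentration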
# HIF-1a counter – counter-screen for HIF-2a inhibitors: HIF-1a inhibition in MiaPaCa-2 cells | shares compounds with HIF-2a inh | MiaPaCa-2 HIF-1a luciferase reporter, desferoxamine, overnight | inhibition, % at 18.8 µM | 72% of 1,800 active;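 active = mean inhibition of the reporter signal across four replicates at the single tested dose of 50% or more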
# An asterisk follows results filed as active; . = no result given.
SMILES,CF NFkB block,TROY NFkB inh,Peg3 promoter,KKLEB tox,TWEAK Fn14 block,HIF-2a inh,HIF-2a conf,HIF-1a counter,others
CCOC(=O)Cc1csc(N/N=C/c2ccc(C(F)(F)F)cc2)n1,13,-2,-53,-2,45,58*,58*,17,
OCCOCCN1CCN(C2=Nc3ccccc3Sc3ccccc32)CC1,34,-4,-15,-1,-13,-17,.,.,
CC(C)c1ccc(N(CC(=O)NCc2cccnc2)S(=O)(=O)c2ccccc2)cc1,1,-7,24,6,19,3,.,.,
Cc1ccc(Oc2ccc(OCC(=O)Nc3ccncc3)cc2)cc1,-4,28,9,-6,39,55*,77*,50*,
Cc1cc(S(=O)(=O)c2ccc([N+](=O)[O-])cn2)ccc1Br,91*,72*,107*,-73*,60*,93*,22,89*,
CCC(c1nnnn1-c1ccc2c(c1)OCCO2)N1CCN(CC)CC1 (centres undefined),.,21,.,.,9,1,.,.,
Cc1c(CCC(=O)N[C@@H](C)C(=O)O)c(=O)oc2c(C)c3oc4c(c3cc12)CCCC4,-3,0,-36,2,24,50*,60*,36,
CCCc1c(Cc2cccc(F)c2)ncn1Cc1cccc(-c2ccccc2)c1,.,.,.,.,.,2,.,.,
COC(=O)[C@]12CCCCC=C1N(CCC1=CCCCC1)C(=O)[C@H](CC(=O)N1CCOCC1)C2,.,-1,.,.,4,-3,.,.,
CCOC(=O)/C(=C/c1c(C)n(C)c2ccc([N+](=O)[O-])cc12)C(C)=O,2,50*,49,-9,73*,72*,70*,59*,
CN(C)C(=O)CNc1ccn2nc(-c3cccc(Cl)c3)cc2n1,-37,-15,-199,10,21,-177,.,.,
CCC(=O)OCCNc1cc(Sc2nc3ccccc3[nH]2)c2nonc2c1[N+](=O)[O-],82*,54*,92*,-95*,54*,86*,84*,84*,
CCN1C(=O)[C@H]2[C@@H](c3ccc(SC4CCCCC4)c(OC)c3)N3CCCC[C@@]3(C(=O)OC)[C@H]2C1=O,9,-6,29,0,13,19,.,.,
CCOC(=O)c1cc2c(=O)n3ccccc3nc2n(CCOC)c1=NC(=O)c1ccncc1,2,-3,7,2,3,7,.,.,
O=C(N/N=C/c1ccc([N+](=O)[O-])s1)c1ccccc1Br,-15,-2,28,1,21,70*,76*,91*,
NC(CO)c1csc(Nc2ccc(C(=O)c3ccccc3)cc2)n1 (centres undefined),14,-6,-22,-11,-1,-27,.,.,
CCOC(=O)c1cc(NC(=O)Nc2cc(C)ccn2)c(C)nc1C,-14,14,-29,-10,12,-44,.,.,
CC(C)(C)c1ccc(C(=O)Nc2sc3c(c2C(=O)O)CCC3)cc1,-8,62*,24,3,88*,96*,96*,75*,
C[C@@H]1CC=C[C@H]2[C@H]1C(=O)N(Cc1ccccc1)[C@H]2c1ccc2ccccc2c1,42,5,21,-17,18,44*,8,52*,
CCOC(=O)Cc1csc(SCC(=O)N2CCN(c3ccccc3)CC2)n1,40,-8,7,-20,-4,7,.,.,
O=C(Nc1ccccc1N1CCN(C(=O)c2ccccc2)CC1)c1ccc([N+](=O)[O-])o1,-25,-11,42,-3,-27,-8,.,.,
Cc1ccc(C2(c3ccc(C)cc3)CC2C(=O)Nc2ccc([N+](=O)[O-])cc2O)cc1 (centres undefined),84*,56*,53*,-85*,66*,-18,.,.,Mdm2 MdmX conf=95*
COc1ccccc1NS(=O)(=O)c1ccc(C(=O)NCC(c2ccco2)N2CCCCC2)cc1 (centres undefined),18,10,-18,-6,-1,4,.,.,
COc1ccc(/C=C/C(=O)OCC(=O)c2cc(C)ccc2C)cc1,-27,-16,-1,-4,22,-9,.,.,
O=c1c(Br)c(N2CCCC2)cnn1-c1ccccc1,-9,-28,-268,4,7,-172,.,.,
SMILES,CF NFkB block,TROY NFkB inh,Peg3 promoter,KKLEB tox,TWEAK Fn14 block,HIF-2a inh,HIF-2a conf,HIF-1a counter,others
Cc1ccccc1C(=O)N/N=C/c1ccc([N+](=O)[O-])s1,-4,6,50*,1,13,76*,90*,95*,
CCCn1c(CC)nc([N+](=O)[O-])c1S(=O)(=O)c1ccccc1,52*,48,-1,-27,1,46*,29,47,
CS(=O)(=O)c1ccccc1-c1nnc(NC(=O)c2cccc(N3C(=O)CCC3=O)c2)o1,17,-8,6,-4,-2,12,.,.,
CC(=O)O[C@@H]1C[C@H]2C(C)(C)C(=O)C=C[C@]2(C)[C@H]2CC[C@@]3(C)[C@H](c4ccoc4)OC(=O)[C@H]4O[C@]43[C@@]21C,28,44,31,19,33,58*,49*,77*,
O=C(NCCOc1ccccc1Cl)c1cccc2c1C(=O)c1ccc(Cl)cc1S2(=O)=O,-10,-42,41,9,-27,-19,.,.,
CCOC(=O)[C@]12CCCC=C1N(Cc1ccco1)C(=O)[C@H](CC(=O)N1CCCC1)C2,.,-14,.,.,36,12,.,.,
CCCN(CCC)CCCNC(=O)c1cc2c(=O)n(CC)c3ccccc3c2s1,-25,-8,2,1,3,-19,.,.,
Cc1ccc2c(C(=O)CCl)c(C)[nH]c2c1,78*,27,50,-32,25,0,.,.,Mdm2 MdmX conf=103*
O=C(Nc1ccc(N2CCN(C(=O)c3ccc(Cl)cc3)CC2)cc1)c1ccc([N+](=O)[O-])o1,96*,7,104*,-78*,33,97*,87*,107*,
Cc1ccc(C(=O)OCn2ncc(Cl)c(Cl)c2=O)cc1,92*,68*,102*,-94*,106*,92*,98*,107*,
COCCCNC(=O)c1ccc(-n2nc(C(F)(F)F)cc2-c2cccs2)cc1,44,7,40,-10,5,49*,34,41,
